PubChem BioAssay (EPA / NIEHS)
Inconclusive results are not listed. Calls of active or inactive are those of the source. Rule for the calls, unless noted: active = hit-call score of the fitted dose curve at least 0.9, where 1 is the maximum; inactive = score below 0.9.

Experiments:
[1] = target: Retinoic acid receptor RXR-alpha (Homo sapiens) (UniProt P19793); test: ATG_RXRa_TRANS: Attagene TRANS-FACTORIAL HepG2 Assay for human Retinoid X Receptor alpha (RXRa) (AID 2283012; active = hit-call score of the fitted dose curve at least 0.9, where 1 is the maximum)
Method in brief: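 Read-out: fluorescent reporter-transcript fragments quantified by capillary electrophoresis after RT-PCR. Transiently transfected HepG2 cells carrying GAL4-UAS reporters and NR-GAL4 chimeras were exposed to chemical for 24 h; activity scored as increase over DMSO.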

[2] = read-out: E-selectin (Homo sapiens) (UniProt P16581); test: BSK_3C_Eselectin: BioMAP Diversity Plus: 3C Assay for Eselectin Biomarker Activity (AID 2283015); details: primary human endothelial cells (HUVEC); actives raise or lower the signal
Method in brief: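 Primary human umbilical vein endothelial cells (3C system) were dosed with chemical and cell-surface E-selectin measured by ELISA 24 h later. Bidirectional curve fitting used DMSO as negative control and baseline.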

[3] = read-out: Interleukin-1 alpha (IL1a), IL1A (gene 3552); test: BSK_BE3C_IL1a: BioMAP Diversity Plus: BE3C Assay for Interleukin-1 alpha (IL1a) Biomarker Activity (AID 2283016); details: primary human bronchial epithelial cells; actives raise or lower the signal
Method in brief: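 ELISA read-out of IL-1a from human lung bronchial epithelial primary cells, 24 h post-dose. Gain or loss of signal fitted relative to DMSO negative control.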

[4] = read-out: Monocyte Chemoattractant Protein-1 (MCP1), CCL2 (gene 6347); test: BSK_3C_MCP1: BioMAP Diversity Plus: 3C Assay for Monocyte Chemoattractant Protein-1 (MCP1) Biomarker Activity (AID 2283017); details: primary human endothelial cells (HUVEC); actives raise or lower the signal
Method in brief: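 Primary human umbilical vein endothelial cells (3C system) were exposed to test chemical for 24 h, after which MCP-1 was quantified by ELISA. Activity was fitted bidirectionally against DMSO as negative control and baseline.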

[5] = read-out: Monocyte Chemoattractant Protein-1 (MCP1), CCL2 (gene 6347); test: BSK_4H_MCP1: BioMAP Diversity Plus: 4H Assay for Monocyte Chemoattractant Protein-1 (MCP1) Biomarker Activity (AID 2283018); details: primary human endothelial cells (HUVEC); actives raise or lower the signal
Method in brief: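 HUVEC primary cells, 24 h post-dose, MCP-1 by ELISA. Gain or loss of signal fitted bidirectionally vs DMSO baseline. Cytotoxicity: SRB stain (0.1% after 10% TCA fixation), read 560 nm, parallel cultures.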

[6] = read-out: Human Leukocyte Antigen - DR isotype (HLADR), HLA-DRA (gene 3122); test: BSK_3C_HLADR: BioMAP Diversity Plus: 3C Assay for Human Leukocyte Antigen - DR isotype (HLADR) Biomarker Activity (AID 2283019); details: primary human endothelial cells (HUVEC); actives raise or lower the signal;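 note: ELISA of cell-surface HLA-DR on HUVEC 24 h after dosing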
Method in brief: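 Primary human umbilical vein endothelial cells (3C system) were dosed with compound and cell-surface HLA-DR was quantified by ELISA at 24 h. Activity was fitted bidirectionally against DMSO as negative control and baseline.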

[7] = read-out: Interleukin-8 (IL8), CXCL8 (gene 3576); test: BSK_3C_IL8: BioMAP Diversity Plus: 3C Assay for Interleukin-8 (IL8) Biomarker Activity (AID 2283020); details: primary human endothelial cells (HUVEC); actives raise or lower the signal
Method in brief: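 HUVEC, 3C stimulation; 24 h compound exposure; IL-8 read by ELISA; gain or loss of signal fitted relative to DMSO control.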

[8] = read-out: Monokine induced gamma interferon (MIG), CXCL9 (gene 4283); test: BSK_3C_MIG: BioMAP Diversity Plus: 3C Assay for Monokine induced gamma interferon (MIG) Biomarker Activity (AID 2283021); details: primary human endothelial cells (HUVEC); actives raise or lower the signal;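 for AC50: MIG protein level measured by immunoassay in the treated endothelial cultures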
Method in brief: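 HUVEC, 3C system; 24 h chemical exposure; MIG by ELISA; bidirectional fit vs DMSO baseline.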

[9] = target: human Retinoid X Receptor beta (RXRb), RXRB (gene 6257) (UniProt P28702); test: ATG_RXRb_TRANS: Attagene TRANS-FACTORIAL HepG2 Assay for human Retinoid X Receptor beta (RXRb) (AID 2283013; active = hit-call score of the fitted dose curve at least 0.9, where 1 is the maximum)
Method in brief: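 Read-out: reporter mRNA induction via RT-PCR plus capillary electrophoresis fluorescence, analysed as signal increase relative to DMSO. Cells were human HepG2, transiently transfected with GAL4-UAS reporter constructs and chimeric receptor-Gal4 fusions, dosed for 24 h.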

[10] = target: human Vitamin D Receptor (VDR), VDR (gene 7421) (UniProt P11473); test: ATG_VDR_TRANS: Attagene TRANS-FACTORIAL HepG2 Assay for human Vitamin D Receptor (VDR) (AID 2283022; active = hit-call score of the fitted dose curve at least 0.9, where 1 is the maximum)
Method in brief: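 HepG2 cells were transiently transfected with multiple GAL4-UAS reporter units, so signal reflects exogenous chimeric receptor-Gal4 activity. After 24 h compound exposure, reporter mRNA was measured by RT-PCR, fluorescent labelling and capillary electrophoresis, fitted for gain of signal versus DMSO.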

Measured: AC50

E-selectin (Homo sapiens), sequence (P16581 whole entry, looked up): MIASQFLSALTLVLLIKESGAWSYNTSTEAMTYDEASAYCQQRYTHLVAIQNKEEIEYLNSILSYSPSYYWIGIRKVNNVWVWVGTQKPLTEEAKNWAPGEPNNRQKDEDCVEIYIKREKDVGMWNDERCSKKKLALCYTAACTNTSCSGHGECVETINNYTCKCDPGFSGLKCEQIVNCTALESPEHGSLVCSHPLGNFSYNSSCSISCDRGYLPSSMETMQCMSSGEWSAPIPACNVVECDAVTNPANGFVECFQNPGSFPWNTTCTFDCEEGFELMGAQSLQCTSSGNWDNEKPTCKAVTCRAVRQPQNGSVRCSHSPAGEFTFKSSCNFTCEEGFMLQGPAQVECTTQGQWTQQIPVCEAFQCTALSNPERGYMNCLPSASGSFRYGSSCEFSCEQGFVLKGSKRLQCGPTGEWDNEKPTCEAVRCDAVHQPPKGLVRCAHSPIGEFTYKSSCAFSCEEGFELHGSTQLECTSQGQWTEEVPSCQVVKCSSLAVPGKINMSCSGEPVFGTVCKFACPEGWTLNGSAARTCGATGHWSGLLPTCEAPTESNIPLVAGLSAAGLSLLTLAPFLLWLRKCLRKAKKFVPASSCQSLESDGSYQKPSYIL
human Retinoid X Receptor beta (RXRb), RXRB (gene 6257), sequence (P28702 whole entry, looked up, the tested form may be a part): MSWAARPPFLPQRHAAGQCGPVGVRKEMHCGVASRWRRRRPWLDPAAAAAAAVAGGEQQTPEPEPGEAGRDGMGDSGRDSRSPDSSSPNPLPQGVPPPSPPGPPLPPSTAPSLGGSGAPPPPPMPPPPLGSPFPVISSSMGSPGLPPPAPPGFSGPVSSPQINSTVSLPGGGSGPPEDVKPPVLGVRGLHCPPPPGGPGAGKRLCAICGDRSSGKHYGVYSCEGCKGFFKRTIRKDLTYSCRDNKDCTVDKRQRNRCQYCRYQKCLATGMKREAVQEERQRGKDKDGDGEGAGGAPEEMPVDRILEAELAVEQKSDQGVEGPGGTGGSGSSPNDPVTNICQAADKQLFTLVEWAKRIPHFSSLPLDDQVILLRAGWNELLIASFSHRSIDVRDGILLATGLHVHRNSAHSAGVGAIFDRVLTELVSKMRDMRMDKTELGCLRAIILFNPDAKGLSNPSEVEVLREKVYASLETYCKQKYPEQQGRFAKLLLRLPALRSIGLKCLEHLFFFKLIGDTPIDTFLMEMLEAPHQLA
Retinoic acid receptor RXR-alpha (Homo sapiens), sequence (P19793 whole entry, looked up, the tested form may be a part): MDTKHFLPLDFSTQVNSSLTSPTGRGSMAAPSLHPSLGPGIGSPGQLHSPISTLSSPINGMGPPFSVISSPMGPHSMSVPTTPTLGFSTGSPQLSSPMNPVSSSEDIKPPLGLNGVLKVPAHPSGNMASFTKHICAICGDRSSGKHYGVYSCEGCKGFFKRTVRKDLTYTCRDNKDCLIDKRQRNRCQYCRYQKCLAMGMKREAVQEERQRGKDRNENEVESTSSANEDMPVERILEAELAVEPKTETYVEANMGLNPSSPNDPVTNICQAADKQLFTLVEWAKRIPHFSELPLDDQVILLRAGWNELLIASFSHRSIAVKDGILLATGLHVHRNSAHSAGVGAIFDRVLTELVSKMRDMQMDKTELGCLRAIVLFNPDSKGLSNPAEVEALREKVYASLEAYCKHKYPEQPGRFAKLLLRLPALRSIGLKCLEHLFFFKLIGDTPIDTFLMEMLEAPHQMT
human Vitamin D Receptor (VDR), VDR (gene 7421), sequence (P11473 whole entry, looked up, the tested form may be a part): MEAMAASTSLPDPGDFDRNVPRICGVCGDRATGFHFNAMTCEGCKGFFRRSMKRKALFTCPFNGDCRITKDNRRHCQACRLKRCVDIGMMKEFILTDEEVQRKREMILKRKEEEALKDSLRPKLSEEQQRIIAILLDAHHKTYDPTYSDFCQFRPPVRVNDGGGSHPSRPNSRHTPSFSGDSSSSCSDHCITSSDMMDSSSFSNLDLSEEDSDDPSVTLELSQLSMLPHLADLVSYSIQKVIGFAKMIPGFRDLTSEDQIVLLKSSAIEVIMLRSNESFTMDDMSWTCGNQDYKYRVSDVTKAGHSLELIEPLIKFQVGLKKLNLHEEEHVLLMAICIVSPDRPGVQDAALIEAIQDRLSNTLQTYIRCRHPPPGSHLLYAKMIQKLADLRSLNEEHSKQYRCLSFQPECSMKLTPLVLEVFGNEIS

CSc1ccc(Oc2ccc(S(N)(=O)=O)cc2CN(C)C)cc1C
not listed: [9] | [10]
inactive: all other assays above

CC(=O)OCC(COC(C)=O)OC(C)=O
not listed: [5] | [9] | [10]
inactive: all other assays above

Nc1nc(=S)c2[nH]cnc2[nH]1
not listed: [3] | [10]
inactive: all other assays above

CC(=O)[C@@]1(O)CC[C@H]2[C@@H]3CCC4=CC(=O)CC[C@]4(C)[C@H]3CC[C@@]21C
not listed: [3] | [10]
inactive: all other assays above

CC(=O)CC(c1ccccc1)c1c(O)c2ccccc2oc1=O (stereo not given)
not listed: [3] | [9] | [10]
inactive: all other assays above

Cc1c(C)c2c(c(C)c1O)CCC(C)(COc1ccc(CC3SC(=O)NC3=O)cc1)O2 (stereo not given)
active: [2] 30.3 µM | [4] 30.6 µM | [5] 9.95 µM | [7] 20 µM | [8] 34.2 µM
inactive: [1] | [10]

C/C=C/C=C/C(=O)O
active: [9] 41.5 µM
not listed: [1] | [10]
inactive: all other assays above

CC(C)NCC(O)c1ccc(O)c(O)c1 (stereo not given)
not listed: [1] | [5] | [10]
inactive: all other assays above

O=[Si]=O
not listed: [3] | [5] | [10]
inactive: all other assays above

C=CCc1ccc(OC)c(OC)c1
active: [9] 65.4 µM
not listed: [3]
inactive: all other assays above

COC(=O)CCCC(=O)OC
not listed: [3] | [9] | [10]
inactive: all other assays above

Cc1occc(=O)c1O
not listed: [1] | [9]
inactive: all other assays above

CCCC(=O)O
inactive: [2] | [4] | [6] | [7] | [8]

CCCCCCCC(=O)OC
not listed: [1] | [5] | [10]
inactive: all other assays above

c1ccc2occc2c1
inactive: [2] | [4] | [5] | [6] | [7] | [8]

O=C(O)c1[nH]n(-c2ccc(S(=O)(=O)O)cc2)c(=O)c1N=Nc1ccc(S(=O)(=O)O)cc1
inactive: [2] | [4] | [6] | [7] | [8]

NC=O
not listed: [1] | [3]
inactive: all other assays above

C#CC(O)C(CC)CCCC (stereo not given)
not listed: [1] | [3] | [10]
inactive: all other assays above

CC1=C(C)S(=O)(=O)CCS1(=O)=O
inactive: [2] | [4] | [5] | [6] | [7] | [8]
